Measurements published in PubChem BioAssay AID1508622 (National Center for Advancing Translational Sciences (NCATS), 2021).

Assay: Confirmatory qHTS for Identification of Small Molecule Activators of Huntingtin-Antisense Promoter Activity
Settings: HEK293 HTT-AS promoter firefly luciferase reporter, 24 h; series mostly up to 57.5 µM; activity change, positive = activation: at the top concentration; active means well fitted activation curve with a large enough effect; inconclusive means small, poorly fitted or top-dose-only effect; inactive means no such curve, though single readings can be large or run the other way
How it was run: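 Activity normalized between vehicle control (0%) and zero RLU (-100%) from firefly luminescence (Dual-Glo). Compounds, up to 57.5 uM final, incubated 24 h at 37C on HEK293 reporter cells plated 24 h earlier.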

Activity change, positive = activation, inactive:
COc1cc(C[C@@H](CO)[C@H](CO)Cc2ccc(O)c(OC)c2)ccc1O 0.541%
O=C(NCC(c1ccc2c(c1)OCO2)N1CCN(c2ccc(F)cc2)CC1)c1cccc([N+](=O)[O-])c1 (stereo not given) -46.7%
CC[C@@H]1C(=O)N(C)c2cnc(Nc3ccc(C(=O)NC4CCC(N5CCN(CC6CC6)CC5)CC4)cc3OC)nc2N1C(C)C (stereo not given in full) 1.78%
CC(C)c1ccc(Nc2c(-c3ccccn3)nc3ccccn23)cc1 -93.2%
CC(C)c1ccc(CNC(=O)c2ccc(N3CCCC3)c(NC(=O)NCc3ccc(F)cc3)c2)cc1 -21.6%
CCn1c(=O)sc2cc(NS(=O)(=O)c3ccc(F)c(C)c3)ccc21 -87.8%
COc1cc2nc(N3CCCN(C)CC3)nc(NC3CCN(Cc4ccccc4)CC3)c2cc1OC -53.4%
CCOCCCNC(=O)c1c[nH]c2ccc(S(=O)(=O)N(C)c3ccc(Cl)cc3F)cc2c1=O -34.5%
CCc1c(C)sc2c1CCN(Cc1ccccc1F)C2c1ccccc1 (stereo not given) -23.1%
COc1cc(NS(=O)(=O)c2ccc3c(c2)CCCN3C(C)=O)cc(OC)c1OC -94.9%
Cc1ccc2c(c1)N(C(=O)c1ccc(F)cc1)C(C)(C)CC2(C)c1ccccc1 (stereo not given) -66.1%
COc1ccc(N2CCN(C(CNC(=O)C(=O)NCCc3ccccc3)c3cccnc3)CC2)cc1 (stereo not given) -34.6%
Cc1ccc(Cl)cc1N1CCN(C(=O)Cn2cnc3nc4c(cc3c2=O)CCCC4)CC1 -39.4%
O=C(Nc1ccc(F)c(Cl)c1)c1cc(S(=O)(=O)N2CCCc3ccccc32)ccc1F 24.1%
Cc1ccccc1-c1nc(CS(=O)CC(=O)N2CCN(c3cc(Cl)ccc3C)CC2)c(C)o1 (stereo not given) -92.8%
